Assay outcomes (PubChem BioAssay)
In the library only some 2.2% were active in any assay of this set; here they are far more common.
MRP1 act: activators of MRP-1. H69AR cells + doxorubicin, viability rescue, CellTiter-Glo. viability increase, % at 10 µM. actives 0.61% (n = 140,000). AID 799;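 active = viability gain under doxorubicin at or above a set limit, the compound median plus 3 SD, cut at about 4.7% in these data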;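 also: MRP-1 overexpressing cells given doxorubicin 25 µM after compound pretreatment; 18-22 h compound pretreatment then 72 h with doxorubicin before readout; 0% = doxorubicin-only wells and 100% = vehicle-treated cells without doxorubicin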
PLAP activator: human PLAP activation | purified PLAP enzyme, luminescent substrate read-out; active compounds read high | activation fold at 20 µM | actives 1.2% (n = 96,000) | P05187 | AID 696; in the data active = activation fold above about 2
Target sequence (P05187 whole entry, looked up): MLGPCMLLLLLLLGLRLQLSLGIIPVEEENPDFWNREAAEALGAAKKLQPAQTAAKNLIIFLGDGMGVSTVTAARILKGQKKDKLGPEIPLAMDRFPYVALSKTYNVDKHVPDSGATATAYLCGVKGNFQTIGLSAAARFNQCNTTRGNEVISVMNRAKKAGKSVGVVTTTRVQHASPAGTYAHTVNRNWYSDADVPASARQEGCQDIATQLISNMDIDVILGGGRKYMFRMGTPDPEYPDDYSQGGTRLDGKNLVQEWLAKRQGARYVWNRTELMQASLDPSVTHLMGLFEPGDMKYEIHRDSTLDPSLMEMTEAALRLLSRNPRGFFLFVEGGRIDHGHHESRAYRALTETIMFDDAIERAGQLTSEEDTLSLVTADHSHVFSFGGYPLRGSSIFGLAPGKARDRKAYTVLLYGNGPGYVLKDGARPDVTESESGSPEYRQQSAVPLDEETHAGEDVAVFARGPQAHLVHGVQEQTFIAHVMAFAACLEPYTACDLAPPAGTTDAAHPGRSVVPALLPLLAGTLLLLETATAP
MRP reversal: reverses drug resistance mediated by MRP; H69AR cells + 2 uM doxorubicin, CellTiter-Glo, 72 h; differential viability (reversal), % at 10 µM; actives 0.04% (n = 85,000); AID 602;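 active = viability drop by adding the cancer drug above about 55%, with treated viability meeting a 40% cutoff, limit read from the data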;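 also: viability without doxorubicin minus viability with 2 µM doxorubicin for each compound; larger differential means the compound sensitizes cells more to doxorubicin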
PTPN22 inh 2: inhibitors of human LYP (PTPN22) phosphatase. recombinant LYP catalytic domain, DiFMUP fluorescence. actives 0.21% (n = 96,000). Q9Y2R2. AID 640. inhibition, % at 2 µM;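 active = inhibition at 2 µM at or above a set limit, the screen mean plus 3 SD, cut at about 24% in these data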;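 also: 0% = DMSO with enzyme and 100% = enzyme fully blocked by orthovanadate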
PTPN22 act: increases human PTPN22 phosphatase activity; Q9Y2R2; activation, % at 2 µM; recombinant LYP, DiFMUP fluorescence; 0 = plate median, 100 = signal doubled; actives 0.11% (n = 96,000);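 active = activation at 2 µM above a set limit, the mean plus 5 SD, cut at about 37% in these data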
FAK inh: blocks human focal adhesion kinase activity. Q05397. biochemical FAK kinase activity assay. inhibition, %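 (tested at 7 µM)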. actives 0.84% (n = 97,000); in the data active = inhibition above about 19%;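 also: 0% = DMSO and 100% = reference compound high control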
Starred values were filed as active, the others as inactive; . = no result shown.

SMILES | MRP1 act | PLAP activator | MRP reversal | PTPN22 inh 2 | PTPN22 act | FAK inh
CSc1nc(N(CCO)CCO)c2sc3nc(-c4ccco4)c4c(c3c2n1)CCC4 | -2.6 | 1.6 | -2.7 | . | . | .
CCc1cc(C)cc(OCCNC(=O)c2ncn[nH]2)c1 | 1.0 | 2* | -6.2 | -17.9 | 17.3 | -2.6
Cc1cccc(NC(=O)CSc2nc3[nH]ncc3c(=O)[nH]2)c1C | -2.1 | . | . | . | . | .
COc1ccc(CCNC(=O)CSCc2ccc(Cl)cc2)cc1OC | 5.0* | . | . | . | . | .
Cc1cccc(CC2S/C(=N/c3ccccn3)NC2=O)c1 (stereo not given) | 10.2* | . | -11.1 | -1.9 | 3.5 | 1.0
CC(=O)c1c(C)[nH]c(C(=O)Nc2nc(-c3ccc(Cl)cc3)cs2)c1C | 4.8* | . | . | . | . | .
Cc1c(Cl)c(C(=O)N2CCCC2)nn1C | 2.9 | . | . | . | . | .
O=C(c1ccc(-c2cccc(Cl)c2)o1)N1CCN(c2ccc([N+](=O)[O-])cc2)CC1 | 4.7* | . | . | . | . | .
CCCN(c1ccc(OCC)cc1)c1ncnc2nc[nH]c12 | -1.1 | 2.1* | -8.7 | . | . | .
O=c1c2c3c(sc2n(CCN2CCCC2)c(=O)n1Cc1ccco1)CCCCC3 | -5.3 | 1.5 | -5.0 | . | . | .
c1nc(N2CCCC2)c2[nH]cnc2n1 | -4.9 | . | -2.3 | -2.6 | -2.7 | 33.8*
COc1ccc(-c2cnnc(N/N=C/c3ccc(OC)c(OC)c3)n2)cc1 | -5.1 | . | . | . | . | .
CCCc1ccc(-c2cc(NC(=O)CSc3nnc(N)s3)n(-c3ccccc3)n2)cc1 | 3.2 | . | . | . | . | .
O=C1NC(=S)N/C1=C/c1cc([N+](=O)[O-])ccc1O | -1.1 | 0.5 | 5.2 | 2.0 | -2.1 | -2.1
COc1ccc([N+](=O)[O-])cc1NC(=O)c1cn(-c2ccc(C)c(C)c2)c(=O)c2ccccc12 | -3.2 | . | . | . | . | .
Cc1cc(S(=O)(=O)Nc2c(C(=O)O)[nH]c3ccccc23)ccc1F | -2.5 | 2* | -13.6 | -2.3 | 1.2 | -8.2
C=CCNc1ncnc2c1[nH]c1ccc(C)cc12 | -2.0 | 0.9 | -15.6 | -3.1 | 2.5 | 25.1*
COc1ccc(C(=O)NCCCc2nc3ccccc3n2Cc2ccccc2C)cc1OC | -2.1 | . | . | . | . | .
COc1ccc2nc(SCC(=O)Nc3cc(C)on3)[nH]c2c1 | -0.5 | 2.2* | 1.8 | -9.8 | 10.1 | -0.8
Cc1ccccc1-n1c(CSC(=N)N)nc2ccccc2c1=O | -1.4 | 2.3* | . | -3.5 | 0.5 | -1.5
CCC(Sc1nc2n[nH]c(C)c2c(=N)n1-c1ccc(C)c(Cl)c1)C(=O)N1CCOCC1 (stereo not given) | -3.0 | 1.1 | -3.5 | . | . | .
COc1ccc(-n2ncc3c(=O)n(CC(=O)N4c5ccccc5CC4C)cnc32)cc1 (stereo not given) | 5.9* | . | -1.7 | 8.8 | -10.5 | 1.3
COC(=O)c1ccc(C)c(NS(=O)(=O)c2ccc(OC)cc2)c1 | -2.1 | 1.2 | -24.9 | 2.4 | -0.3 | -1.9
Cc1nc(Nc2nc3ccccc3o2)nc2c1CCC2 | -1.2 | 2.7* | -7.9 | 13.7 | -15.0 | 0.2
COc1ccccc1NC(=O)CSc1nc2n[nH]c(C)c2c(=N)n1-c1ccccc1Cl | -6.0 | . | 5.5 | -5.1 | 2.5 | 20.6*
SMILES | MRP1 act | PLAP activator | MRP reversal | PTPN22 inh 2 | PTPN22 act | FAK inh
CCOC(=O)c1c(C)oc2c1c(C(c1cccnc1)N1CCN(C)CC1)c(O)c1ccccc12 (stereo not given) | . | 1.5 | 0.8 | . | . | .
O=C(Oc1c(CN2CCOCC2)cc(Cl)c2cccnc12)c1ccc(F)cc1 | -6.3 | 2* | -7.0 | -1.3 | 2.9 | 0.5
CCCOc1cccc(-c2cc(C(=O)NNC(=S)NCC)c3ccccc3n2)c1 | -5.9 | 2.2* | . | 6.5 | -3.7 | -2.5
CCCCN(Cc1ccccc1)c1ncnc2nc[nH]c12 | -2.1 | 2.1* | -2.8 | . | . | .
COc1ccc(S(=O)(=O)N(n2c(C)nnc2-n2nc(C)cc2C)S(=O)(=O)c2ccc(OC)cc2)cc1 | -0.8 | . | 12.3 | -11.5 | 6.0 | -5.9
CCC(C(=O)NC1CCCC1)N(Cc1ccc2c(c1)OCO2)C(=O)c1snc(C(N)=O)c1N (stereo not given) | -1.5 | 0.9 | -30.6 | -2.3 | 0.8 | 8.7
N#Cc1c(-c2ccccc2)[nH]c(=S)[nH]c1=O | 4.7* | 0.8 | 23.1 | -8.2 | 9.7 | -1.2
Cc1cc(=O)[nH]c(SCC(=O)Nc2ccc(C(=O)O)cc2)n1 | 0.5 | 1.1 | 2.3 | -1.2 | 1.9 | 1.9
Cc1ccc(NC(=O)CSc2nnc(-c3cccs3)n2Cc2ccco2)cc1 | 6.1* | 1 | 12.8 | -5.0 | 8.6 | 3.0
Cn1nnnc1SCC(=O)Nc1nc(-c2ccccc2)c(-c2ccccc2)o1 | -3.9 | 1 | 59.9* | 5.2 | -3.6 | 2.3
O=C(Cn1nc(C(F)F)cc1C(F)F)NNC(=S)Nc1ccc(Cl)cc1 | -2.1 | 2* | . | -1.9 | 2.5 | -2.9
Cc1ccccc1COC[C@H](CC(C)C)N1CCN(C(=O)c2cccc(C(F)(F)F)c2)CCC1=O | -3.0 | . | . | . | . | .
CN1CCN(C(c2cccnc2)c2ccc3cccnc3c2O)CC1 (stereo not given) | -2.3 | 2.5* | -5.1 | 7.2 | -9.6 | 3.6
O=C(c1ccc(Cl)cc1)c1cnc(-c2ccc(Cl)cc2)s1 | -0.7 | 0.8 | . | 41.2* | -40.1 | 1.1
CCCC1(C(=O)O)NC(c2ccccc2O)C2C(=O)N(c3cccc(Cl)c3)C(=O)C21 (stereo not given) | -1.1 | 2.4* | 3.4 | -4.5 | 2.8 | .
Cc1ccc(-n2nnnc2SCC(=O)NNC(=O)c2ccco2)c(C)c1 | -0.7 | 2* | . | 5.8 | -3.2 | -5.6
CCn1nc(C)c(NS(=O)(=O)c2ccccc2)c1C | -1.6 | 0.9 | -18.9 | 0.5 | -1.0 | 3.7
Cc1cc(Cl)c(S(=O)(=O)Nc2ccc3c(c2)OCO3)cc1OCC(=O)NC1CCCCC1 | -1.5 | 1.7 | 2.9 | -21.3 | 24.5 | 3.8
C=CCc1cc(/C=C2/NC(=O)N(CC)C2=O)cc(OCC)c1OCc1ccc(C(=O)O)cc1 | 0.8 | . | . | . | . | .
Cc1ccc(-c2cc(NC(=O)CSc3n[nH]c(N)n3)n(-c3ccccc3)n2)cc1 | 2.3 | 2.3* | 1.5 | 4.3 | -1.4 | 3.9
O=C(COc1cccc2ccccc12)NNC(=O)Nc1ccccc1 | -3.2 | 1.3 | . | -2.6 | 0.5 | 4.5
O=c1cc(CO)oc(CN2CCN(c3cccc(C(F)(F)F)c3)CC2)c1O | 3.0 | 2.2* | -13.2 | 0.7 | 0.5 | -1.2
COc1ccc(Cl)cc1-c1n[nH]c(=S)n1C1CCCCC1 | -3.5 | 2.4* | -2.2 | 0.6 | -0.1 | -1.3
Cc1ccc(OCCN2CCN(C(=O)CCC(=O)Nc3nnc(C(C)C)s3)CC2)cc1 | 0.0 | 1.5 | 10.9 | -4.8 | 2.9 | -5.8
Cc1ccc(N=C2S/C(=C\c3cn(CC(=O)O)c4ccccc34)C(=O)N2C)cc1 | -2.7 | . | . | . | . | .
CNC(=O)Cn1nc(C)c2ccccc2c1=O | -0.2 | 0.8 | -7.7 | -2.3 | 2.1 | 2.8
COC(=O)c1ccccc1NC(=O)CSc1nnnn1-c1ccc(C)cc1C | -1.0 | 0.9 | 0.5 | 3.1 | -2.5 | 0.9
COc1ccc(C2CC(c3ccccc3)=NN2C(=O)COC(=O)c2cccnc2Cl)cc1 (stereo not given) | 5.4* | . | . | . | . | .
CCOC(=O)c1[nH]c2ccc(OC)cc2c1NC(=S)N1CCN(c2ccccc2OC)CC1 | -3.5 | . | . | . | . | .
O=C(NN1C(=O)C2C(c3ccccc3)C=CC(c3ccccc3)C2C1=O)c1cccc(Br)c1 (stereo not given) | 1.7 | . | . | . | . | .
